Sampled rows, rich in hits. Any-hit rate of the full collection: about 2.7%.
KDM5B inhibitor – Primary screen for KDM5B Histone Demethylases FDH-coupled qHTS; Lysine-specific demethylase 5B (Homo sapiens), Q9UGL1; KDM5B demethylase, FDH-coupled NADH fluorescence (FDH is formaldehyde dehydrogenase); Potency, µM (top dose mostly 57.7 µM), most hits filed as inhibitors; actives 2.6% (n = 220,000); note: nearly all actives have a fitted effect of over 70% in size
Target sequence (Q9UGL1 whole entry, looked up): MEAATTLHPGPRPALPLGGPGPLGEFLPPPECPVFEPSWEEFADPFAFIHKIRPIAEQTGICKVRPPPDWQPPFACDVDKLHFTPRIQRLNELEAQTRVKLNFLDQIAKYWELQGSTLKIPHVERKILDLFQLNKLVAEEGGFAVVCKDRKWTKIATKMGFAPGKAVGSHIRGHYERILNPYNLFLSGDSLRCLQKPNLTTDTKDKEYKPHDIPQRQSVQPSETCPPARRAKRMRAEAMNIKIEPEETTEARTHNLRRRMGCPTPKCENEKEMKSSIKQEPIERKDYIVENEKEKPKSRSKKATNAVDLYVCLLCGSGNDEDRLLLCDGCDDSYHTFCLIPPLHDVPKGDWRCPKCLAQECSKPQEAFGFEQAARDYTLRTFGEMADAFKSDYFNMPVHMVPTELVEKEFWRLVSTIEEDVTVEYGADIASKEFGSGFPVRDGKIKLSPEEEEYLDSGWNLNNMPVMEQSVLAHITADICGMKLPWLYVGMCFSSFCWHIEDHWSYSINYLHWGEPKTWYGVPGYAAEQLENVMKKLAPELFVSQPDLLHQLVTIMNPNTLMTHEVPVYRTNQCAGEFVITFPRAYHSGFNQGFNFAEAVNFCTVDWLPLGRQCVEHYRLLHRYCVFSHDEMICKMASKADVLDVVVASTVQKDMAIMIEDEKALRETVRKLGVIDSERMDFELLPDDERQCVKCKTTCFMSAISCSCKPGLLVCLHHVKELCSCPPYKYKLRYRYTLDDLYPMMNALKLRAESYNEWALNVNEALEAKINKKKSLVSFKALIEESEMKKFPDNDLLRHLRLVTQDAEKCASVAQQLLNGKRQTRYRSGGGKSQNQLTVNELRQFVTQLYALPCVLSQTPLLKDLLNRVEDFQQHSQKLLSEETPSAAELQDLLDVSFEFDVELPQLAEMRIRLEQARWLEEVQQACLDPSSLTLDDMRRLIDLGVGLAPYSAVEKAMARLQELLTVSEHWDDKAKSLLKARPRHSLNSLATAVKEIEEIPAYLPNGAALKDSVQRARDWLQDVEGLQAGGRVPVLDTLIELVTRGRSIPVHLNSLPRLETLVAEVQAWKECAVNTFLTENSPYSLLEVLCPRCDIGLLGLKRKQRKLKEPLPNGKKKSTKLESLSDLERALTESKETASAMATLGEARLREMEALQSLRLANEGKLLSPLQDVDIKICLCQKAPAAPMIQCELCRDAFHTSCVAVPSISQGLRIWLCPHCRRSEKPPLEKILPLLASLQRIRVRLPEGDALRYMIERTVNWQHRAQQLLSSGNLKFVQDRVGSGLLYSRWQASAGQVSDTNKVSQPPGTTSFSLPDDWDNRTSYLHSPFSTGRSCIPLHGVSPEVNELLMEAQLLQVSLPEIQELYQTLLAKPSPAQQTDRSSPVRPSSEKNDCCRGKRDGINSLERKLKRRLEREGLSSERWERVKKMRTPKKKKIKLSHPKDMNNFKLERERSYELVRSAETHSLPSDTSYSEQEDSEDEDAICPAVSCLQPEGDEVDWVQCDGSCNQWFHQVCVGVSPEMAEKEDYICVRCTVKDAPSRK
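Measured: NADH fluorescence change, 30 min, RT. System: KDM5BΔAP 200 nM final, H3K4me3 peptide, α-KG, Fe(II), ascorbate, NAD⁺ plus FDH, pH 7.5 HEPES. Compounds: titrated, 10 min pre-incubation with enzyme.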
IP6K1 inh – Primary qHTS assay for small molecule inhibitors of Inositol hexaphosphate kinase 1 (IP6K1); Inositol hexakisphosphate kinase 1 (Homo sapiens), Q92551; IP6K1 kinase, ADP-Glo luminescence, 2 h; active compounds read low; activity change, % (series mostly up to about 58 µM); actives 0.81% (n = 140,000); in the data active = activity change below about -25%
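ADP-Glo luminescence measures ADP made by human IP6K1 during a 2 h RT reaction with ATP/IP6 (mix at 1.3 mM/130 uM); top library doses 57.5 and 19.1 uM final.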
IP6K1 inh cnf – Confirmatory qHTS assay for small molecule inhibitors of Inositol hexaphosphate kinase 1 (IP6K1) | shares compounds with IP6K1 inh | recombinant IP6K1 kinase, ADP-Glo luminescence, 2 h | Potency, µM (highest dose often 49 µM), actives largely listed as inhibitors | actives 13% (n = 1,200); note: nearly all actives have a fitted effect of over 65% in size
Large screens that a line does not name were inactive (follow-up assays come after a bar, where shown). Unless noted, calls come from the whole dose curve; as a rule, active = well fitted inhibition curve with a large enough effect; inconclusive = small, poorly fitted or top-dose-only effect; inactive = no such curve, though single readings can be large or run the other way.

Cn1ncc2c(C(=O)NCc3cccc(C(F)(F)F)c3)cc(-c3ccsc3)nc21	none (no result: KDM5B inhibitor)
Cc1cccc(CN2CCc3nc(N4CCN(c5ccccn5)CC4)ncc3C2)c1	KDM5B inhibitor inconclusive, IP6K1 inh -27 | IP6K1 inh cnf inconclusive
Cc1ccc(-c2ccccc2CN2CCC(C(=O)N3CCN(c4ncccn4)CC3)CC2)cc1Cl	none (no result: KDM5B inhibitor)
COC1CCN(c2ccc(C(=O)N3CCC(N4CCOCC4)CC3)cn2)CC1	none
C#CCNC(=O)c1cc(C(C)(C)C)c2cccn2n1	none
Cc1[nH]c(-c2ccccc2)nc1C(=O)N[C@H](c1cnn(C)c1)C1CC(O)C1 (stereo partly specified)	none
CN(C)C(=O)N1C2CCC1CN(c1ccc(C(F)(F)F)cc1)C2	IP6K1 inh -27 | IP6K1 inh cnf inconclusive
COCC(=O)N1CCC(N2C(=O)c3c(c(C)nn3-c3ccccc3)C2C(C)C)CC1 (stereo unspecified)	none (no result: KDM5B inhibitor)
Cc1ccc(NC(=O)C(=O)NCC(c2ccc3c(c2)OCO3)N2CCN(C)CC2)cc1C (stereo unspecified)	IP6K1 inh -26.8 | IP6K1 inh cnf inactive
COC[C@@H]1CN(c2cnccn2)C[C@H]1C(=O)NCc1ccccn1	KDM5B inhibitor inconclusive
O=C(NCc1cccc(Cl)c1)c1ccc(Cn2ccn3nc4c(c3c2=O)CCCC4)cc1	KDM5B inhibitor inconclusive
COc1ccc(NC(=O)C2CC(=O)N(C(C)C)C2)cc1S(=O)(=O)N1CCCCC1 (stereo unspecified)	none (no result: IP6K1 inh)
COc1cc(-c2ccnc3nc(C(C)C)nn23)cc(OC)c1OC	KDM5B inhibitor inconclusive
COc1ccc(-c2ccc(C(=O)N3CCCCC3)cc2)nn1	IP6K1 inh -51 (no result: KDM5B inhibitor) | IP6K1 inh cnf inconclusive
CCOc1ccc(CNC(=O)C2CCCN(c3nn4cc(-c5ccc(OC)cc5)nc4s3)C2)cc1 (stereo unspecified)	IP6K1 inh -37 | IP6K1 inh cnf inconclusive
c1cc(Nc2cc(C3CC3)[nH]n2)nc(Nc2ccc3nc[nH]c3c2)n1	IP6K1 inh -27 (no result: KDM5B inhibitor) | IP6K1 inh cnf inconclusive
OCC1CN(Cc2ccccc2)CC12CCN(C1CCC1)CC2 (stereo unspecified)	none
COc1ccc(-c2cccc(C(=O)N3CCC(NC(=O)c4ccc5c(c4)OCO5)CC3)c2)nn1	none (no result: KDM5B inhibitor)
CC1=C(C(=O)OC(C)C)C(c2cccc([N+](=O)[O-])c2)C(C(=O)OC2CN(C(c3ccccc3)c3ccccc3)C2)=C(N)N1 (stereo unspecified)	none (no result: KDM5B inhibitor) | IP6K1 inh cnf inactive
CCN1C(C(=O)c2ccccc2)=C(OC(=O)COc2ccc(OC)cc2)c2ccccc2S1(=O)=O	KDM5B inhibitor inconclusive, IP6K1 inh -34 | IP6K1 inh cnf inactive
COc1ccc(-c2ccc3ncc4c(c3c2)n(-c2ccc(N3CCNCC3)c(C(F)(F)F)c2)c(=O)n4C)cn1	none (no result: KDM5B inhibitor) | IP6K1 inh cnf inactive
c1cc(OCCN2CCCCC2)cc(-c2n[nH]c3ccc(-c4ncn[nH]4)cc23)c1	IP6K1 inh -47 (no result: KDM5B inhibitor) | IP6K1 inh cnf inconclusive
O=C(O)Cn1nnc(-c2ccc(OCc3cccc(C(F)(F)F)c3)cc2)n1	KDM5B inhibitor inconclusive, IP6K1 inh -30 | IP6K1 inh cnf inconclusive
CCCCNC(=O)c1cc2n(n1)CC(c1ccc3c(c1)OCO3)OC2 (stereo unspecified)	none
Cc1nn(-c2ccccc2)c2c1C(C)N(C1CCCN([S+](=O)([O-])c3cccc(C(F)(F)F)c3)C1)C2=O (stereo unspecified)	none (no result: KDM5B inhibitor)
O=C(CCc1ccnc(N2CCCC2)c1)NCc1ccccc1Cl	KDM5B inhibitor inconclusive
CCn1cc(-c2ccc(C)cc2)cc1C(=O)N1CCC(C)CC1	IP6K1 inh -30 | IP6K1 inh cnf inconclusive
O=C(Nc1cc2cc[nH]c2cn1)c1ccccc1	IP6K1 inh -28 (no result: KDM5B inhibitor) | IP6K1 inh cnf inconclusive
Cc1cc(C)c2nc(C)cc(Nc3cccc(C(=O)O)c3)c2c1	KDM5B inhibitor inconclusive, IP6K1 inh -25 | IP6K1 inh cnf inactive
N#Cc1cccc(C(=O)N2CCNc3cnc(Nc4cccc(F)c4)nc3C2)c1	none
COc1cc(OC)cc(-n2c(=O)c3ccccc3n(Cc3ccccc3C#N)c2=O)c1	IP6K1 inh -27.8 | IP6K1 inh cnf inactive
O=C(NCCc1ccc(Cl)cc1)c1cc2ccccc2oc1=O	none (no result: IP6K1 inh)
O=C(NCCc1nc(-c2cccnc2)no1)C1NCCc2[nH]cnc21 (stereo unspecified)	none
c1ccc(-c2nc(-c3ccncc3)n[nH]2)nc1	none (no result: IP6K1 inh)
COc1ccccc1CN1CCCn2nc(C)c(-c3ccccc3[S+](C)(=O)[O-])c21	none
O=C(Oc1cccc2cccnc12)c1ccccc1	none (no result: KDM5B inhibitor)
CCCCn1c(=O)c(C(=O)NCCc2ccc(F)cc2)nc2cccnc21	IP6K1 inh -27 (no result: KDM5B inhibitor) | IP6K1 inh cnf inactive
O=C(NCCc1ccc(Cl)cc1)c1nc2sccn2c1Br	none
CC(C)OCCCNc1nc2c(S(=O)(=O)c3ccc(Br)cc3)nnn2c2ccccc12	KDM5B inhibitor inconclusive
CN(C)CCCNC(=O)c1cn2ccnc(-c3ccc(F)cc3)c2n1	KDM5B inhibitor inconclusive
O=C(c1cc(Cl)ccc1F)N1CCN(C(=O)c2nnn3c2COC(c2ccccc2)C3)CC1 (stereo unspecified)	IP6K1 inh -32 | IP6K1 inh cnf inactive
CCc1ccc(C(=O)N2CCCC2)cc1	none (no result: IP6K1 inh)
CN1CC2(CCN(C(=O)c3ccccc3-c3nn[nH]n3)CC2)CC1C(=O)O (stereo unspecified)	IP6K1 inh -38 | IP6K1 inh cnf inactive
CC(C)C(=O)Nc1cccc(NC2=NS(=O)(=O)c3ccccc32)c1	none
CC1(C)C(=O)N(Cc2ccccc2)[C@H]2CN(c3ccnc(N4CCOCC4)c3)C[C@@H]2[S+]1(=O)[O-]	none
Cc1nc(SCc2coc(-c3ccc(F)cc3)n2)n[nH]1	none (no result: IP6K1 inh)
CCn1cc(-c2ccc(F)cc2)cc1C(=O)NCc1cccnc1	none
c1ccc(-c2n[nH]c(-c3ccncc3)n2)cc1	none (no result: IP6K1 inh)
CCCn1cc(-c2ccncc2)cc1C(=O)NCc1ccccc1	none
COC(=O)c1cccc(NC2=NS(=O)(=O)c3ccccc32)c1	IP6K1 inh -40 | IP6K1 inh cnf inconclusive
O=C(Nc1ccc2nc[nH]c(=O)c2c1)c1ccc(F)cc1Cl	none (no result: IP6K1 inh)
COc1ccc(-c2nc3c(c(SCC(=O)Nc4cccc(O)c4)n2)Cc2c(CO)cnc(C)c2O3)cc1	KDM5B inhibitor inconclusive, IP6K1 inh -29.5 | IP6K1 inh cnf inactive
Cc1noc(-c2ccn3c(CNC(=O)c4cccnc4)nnc3c2)n1	none
O=c1ncn(CC2CC2)c2ccc(N3CCC(c4ccccc4)CC3)nc12	KDM5B inhibitor inconclusive
COc1ccc(NC(=O)CCS(=O)(=O)c2nc(-c3cccs3)cc(C(F)(F)F)n2)cc1	none
Cc1cccc(C(=O)NCc2nc(C)cs2)n1	none (no result: IP6K1 inh)
O=C(CCC[C@H]1NC[C@@H]2CC1CN(Cc1ccccc1)C2)N1CCCC1	none
Cc1ccccc1-c1noc(-c2ccc(Br)cc2)n1	none (no result: IP6K1 inh)
COc1ccccc1CNC(=O)C1CCN(Cc2ccccc2-c2cccnc2)CC1	none (no result: KDM5B inhibitor)
C=CCN1Cc2cc(F)ccc2N(CC(O)COc2ccc(OC)cc2)CCC1=O (stereo unspecified)	none (no result: KDM5B inhibitor)
COc1ccc(F)cc1-c1ccc(CN2CCCCC2C(=O)NCc2ccc(Cl)cc2)cc1 (stereo unspecified)	none (no result: KDM5B inhibitor)
COc1ccc(C2Cn3nnc(C(=O)N4CCN(C(=O)CCc5ccccc5)CC4)c3CO2)cc1 (stereo unspecified)	KDM5B inhibitor inconclusive, IP6K1 inh -25 | IP6K1 inh cnf inactive
Cn1nnnc1Sc1ncnc2scc(-c3ccc4c(=O)ccoc4c3)c12	none (no result: KDM5B inhibitor, IP6K1 inh) | IP6K1 inh cnf inactive
Cc1ccc(CNC(=O)C2CCCN2C(=O)OC(C)(C)C)cc1F (stereo unspecified)	none (no result: IP6K1 inh)
COc1ccc(NC(=O)CC2C(=O)N(c3ccccc3)C(=O)N2CCc2sccc2C)cc1 (stereo unspecified)	IP6K1 inh -33 | IP6K1 inh cnf inactive
CC(C)c1noc(C2CCCN(C(=O)c3ccoc3)CCC(=O)NCC2)n1 (stereo unspecified)	none

High-throughput results: PubChem, National Center for Advancing Translational Sciences (NCATS)
